Assay outcomes deposited in PubChem BioAssay by National Center for Advancing Translational Sciences (NCATS).
An excerpt weighted towards active compounds, which were near 2.4% of everything screened.
D2 ag-1: activates the human D2 dopamine receptor. HEK293 T-REx D2 cells, calcium flux agonist mode. activation, % at 2 µM. actives 0.53% (n = 340,000);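 active = activation over 3 SD above normal in the single-dose calcium agonist read, cut at about 30% in these data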; note: 0% is about no effect
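HEK293 Trex D2 cells, tetracycline-induced, o/n 30 C 5% CO2; no-wash Ca dye, RT 30–90 min; 10-cycle baseline, 23 nl cpd added, kinetic Ca read 180 s; agonist hits = positive Ca response.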
D2 antagonist: antagonists of human D2 dopamine receptor. AID 485344. HEK293 TREx D2 cells, calcium flux, dopamine EC80. inhibition, % at 10 µM. P14416. actives 2% (n = 340,000); in the data active = inhibition above about 30%; inactive = below that, where a call was filed; note: 0% is about no effect
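Dopamine at EC80 is the agonist stimulus; test compounds precede it by 180 s. Calcium flux read kinetically in a force-coupled, inducible HEK293 T-REx D2 cell line.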
D2 PAM-1: positive allosteric modulators of human D2 dopamine receptor | DiscoveRx D2 beta-arrestin cells, luminescence, 90 min; 100% = 57 uM dopamine signal | potentiation, % (concentration not given with the values) | actives 0.23% (n = 360,000) | AID 624464; in the data active = potentiation above about 50%; inconclusive = mostly about 30% to 49%
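PathHunter beta-arrestin assay in DiscoveRx D2 cells. Compounds were added with an EC20 of dopamine (50 nM final) for 90 min at 37 deg C. Luminescence was read 1 h after detection reagent, with 57 uM dopamine as the EC100 control.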
D2 ag-2: human D2 receptor agonism in beta-arrestin assay; activation, % (test concentration not listed); DiscoveRx PathHunter D2 beta-arrestin, luminescence, 90 min; 100% = 57 uM dopamine signal; actives 0.084% (n = 360,000); in the data active = activation above about 40%; inconclusive = between about 15% and that limit
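Agonist mode: compounds alone added to overnight-plated D2 PathHunter cells for 90 min at 37 C, with 57 uM final dopamine (EC100) defining full response. Beta-arrestin recruitment detected by chemiluminescent reagent, read after 1 h at ambient temperature.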
D2 PAM-2: positively modulates the human D2 dopamine receptor allosterically. HEK293 T-REx D2, calcium flux, EC20 dopamine potentiation. P14416. actives 0.34% (n = 340,000). potentiation, % at 10 µM;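 active = potentiation over 3 SD above the plate norm, cut at about 30% in these data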; note: 0% is about no effect
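Calcium flux readout, no-wash dye, 1 read/s. Inducible HEK293 Trex D2 line, overnight 30 C. Compound alone 180 s (agonist flags), then EC20 dopamine, another 180 s to score potentiation.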
D3 ag: confirmation of human D3 dopamine receptor agonists, beta-arrestin; DiscoveRx D3 beta-arrestin cells, luminescence, 90 min; shares compounds with D2 ag-1; AID 720506; Potency, µM (titrated, usually from 76.9 µM), inactives show at the highest dose activation, most hits filed as activators; actives 4% (n = 2,300);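 note: potency is the fitted concentration of half-maximal effect; 100% = dopamine control response; nearly all actives have a fitted effect of over 70% in size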
Target sequence (P35462 whole entry, looked up): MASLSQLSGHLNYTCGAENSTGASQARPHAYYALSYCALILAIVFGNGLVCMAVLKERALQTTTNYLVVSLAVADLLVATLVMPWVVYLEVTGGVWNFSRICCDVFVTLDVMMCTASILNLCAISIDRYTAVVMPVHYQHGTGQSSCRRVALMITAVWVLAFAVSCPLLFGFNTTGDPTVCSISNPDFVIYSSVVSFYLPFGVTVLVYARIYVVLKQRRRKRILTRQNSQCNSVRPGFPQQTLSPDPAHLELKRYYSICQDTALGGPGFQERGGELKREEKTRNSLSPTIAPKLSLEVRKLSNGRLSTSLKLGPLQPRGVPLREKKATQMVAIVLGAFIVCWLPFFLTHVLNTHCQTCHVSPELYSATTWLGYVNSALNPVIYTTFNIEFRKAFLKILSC
D2 ag-3: D2 receptor agonism, beta-arrestin counterscreen; shares compounds with D2 ag-1; DiscoveRx PathHunter D2 beta-arrestin, luminescence, 90 min; response scale: percent relative to full dopamine signal; Potency, µM (series often up to 76.9 µM), for inactives: top-dose activation, hits mostly activators; actives 5.9% (n = 2,300); AID 720507; note: potency is the fitted concentration of half-maximal effect; % of control where 0% means no effect; nearly all actives have a fitted effect of over 70% in size
The depositor's hits bear a star; ? = inconclusive; nt = no result shown. Unless noted, calls come from the whole dose curve; as a rule, active = well fitted activation curve with a large enough effect; inconclusive = small, poorly fitted or top-dose-only effect; inactive = flat fitted curve, though single readings scatter.

SMILES	D2 ag-1	D2 antagonist	D2 PAM-1	D2 ag-2	D2 PAM-2	D3 ag	D2 ag-3
COCC1CCCN(C(=O)c2ccc3oc(Cc4ccc(Cl)cc4)nc3c2)C1 (stereo unspecified)	0	-2	-6	0	-3	nt	nt
O=C(O)CCc1nc2ccccc2c(=O)[nH]1	29	21	-5	-2	-15	-21%	-4%
Cn1c(=O)c2cc(NC(=O)NCc3ccccc3)ccc2n1C/C=C/c1ccccc1	nt	nt	5	11	nt	nt	nt
COc1ccccc1OC1OC2COC(c3ccco3)OC2C(O)C1NC(C)=O (stereo unspecified)	1	-11	-13	2	-10	nt	nt
Cc1c(C)n(C)c2ccc(C(=O)N3CCN(c4ccccn4)CC3)cc12	56*	31*	11	11	-21	?	20%
COc1ccc(NS(=O)(=O)c2cccc(C(=O)NNC(=O)c3ccc(C)o3)c2)cc1	0	-5	-3	-2	-11	2%	2%
Cc1nc2nc(C)c(CCC(=O)NCCCN3CCN(c4cccc(Cl)c4)CC3)c(C)n2n1	75*	73*	-16	?	-14	10%	?
CCCNC(=O)NCCc1c(C)[nH]c2ccccc12	0	-1	-4	5	7	nt	nt
Brc1ccc(Oc2ncc(CN3CCOCC3)s2)cc1	0	7	-26	-1	-3	nt	nt
CC(C)(C)c1ccc(OCC(O)CN2CCN(c3ccccn3)CC2)cc1 (stereo unspecified)	86*	87*	55*	?	-21	?	16µM*
O=C1CC(c2ccccc2)NN1 (stereo unspecified)	0	-9	-16	-8	-14	-7%	-3%
N/C(=N\OC(=O)c1ccc(Br)cc1)c1cccc([N+](=O)[O-])c1	0	-12	?	6	-2	nt	nt
COc1ccc(CNC(=O)[C@]2(C)CCC[C@@]3(C)C4CC[C@@]5(C)C[C@]4(CCC32)CC5=O)cc1 (stereo partly specified)	-1	10	-5	-2	-6	-7%	2%
Cc1cccc(CSc2nnc([C@@H]3CCCN3C(=O)OC(C)(C)C)o2)c1	-1	36*	-31	-3	0	-1%	-5%
COc1ccc(S(=O)(=O)N2CCN(c3ccccc3)CC2)cc1OC	nt	nt	7	2	nt	nt	nt
Nc1c(Cl)c(Cl)nc(C(=O)OCC(=O)NC2CCCCC2)c1Cl	64*	57*	?	53*	-11	19%	?
CCNS(=O)(=O)c1ccc2c3c(cccc13)C(=O)N2	48*	-3	-5	-2	-11	0%	0%
CCNc1nc(C#N)nc2c1ncn2-c1cc(F)cc(F)c1	0	12	nt	nt	7	-5%	-1%
COc1ccc(C(CNC(=O)COc2ccc(C)cc2)N2CCCCC2)cc1 (stereo unspecified)	-1	nt	nt	nt	-26	nt	nt
CC(=O)N1CCN(C(=O)COC(=O)COc2c(C)cc(C)cc2C)CC1	-1	21	-10	0	2	-5%	-1%
C/C(=N\Nc1nc(C)cc(=O)[nH]1)C1CC1	-1	-4	-1	-3	14	nt	nt
Cc1cc(C)cc(-n2c(SCC(=O)N3CCCC3)nc3c([nH]c4ccccc43)c2=O)c1	nt	nt	nt	nt	-3	nt	nt
COc1cccc(C(=O)NNC(=S)NC2CCCCC2)c1	56*	31*	-29	-8	-20	-4%	-5%
COc1ccc(S(=O)(=O)N2CCC(N3CCN(Cc4ccccc4)CC3)CC2)cc1	77*	74*	-2	14	-20	-9%	27%
CC1CCN(c2nc(-c3ccccc3)cc(C(F)(F)F)n2)CC1	0	5	10	-1	4	nt	nt
